Experiments:
Test in all cases: pooled miR-30 sensor sort-seq; sequence = guide strand
Details in all cases: shRNA
[1] = biological target: NMRAL1
[2] = biological target: NMUR2
[3] = biological target: NODAL
[4] = biological target: NPBWR1
[5] = biological target: NTRK3
[6] = biological target: NUP54
[7] = biological target: ODF3L1
[8] = biological target: OTP
[9] = biological target: P4HA2
[10] = biological target: P4HB
[11] = biological target: P2RY8
[12] = biological target: P2RY6
[13] = biological target: PAFAH1B2
[14] = biological target: PARP11
[15] = biological target: PCSK5
[16] = biological target: PDLIM4
[17] = biological target: PDZD4
Note: reference of the scale not given here.

## TCCTTTGCTGCCTTCTTCCTAG
[1]
  sensor-assay potency score (higher = more potent): -1.25

## TAATTGGTCACGATGAAGGTGG
[1]
  sensor-assay potency score (higher = more potent): -0.074

## TTTCTTTAGTCTGAGTGCCATG
[2]
  sensor-assay potency score (higher = more potent): -1.41

## TGGTGATCTAGGAGCACTCTGC
[3]
  sensor-assay potency score (higher = more potent): -1.24

## TTTGCTGCCTTCTTCCTAGGGT
[1]
  sensor-assay potency score (higher = more potent): 0.121

## TTTGTCTTTCTTTAGTCTGAGT
[2]
  sensor-assay potency score (higher = more potent): -1.1

## AACTGGTACAGCCACCGCCAGC
[4]
  sensor-assay potency score (higher = more potent): -1.89

## TTTGTAGATCTCCTTGATGTTC
[5]
  sensor-assay potency score (higher = more potent): -1.01

## TAGAGCTCCATGTCCACGGCGT
[5]
  sensor-assay potency score (higher = more potent): 0.00985

## TAACAGATCTGCATCTATGTAA
[6]
  sensor-assay potency score (higher = more potent): 0.386

## TGATCTATGTAGCCCGTGCAGG
[7]
  sensor-assay potency score (higher = more potent): -1.19

## TTGAACATGGAGATGTCATGAT
[7]
  sensor-assay potency score (higher = more potent): 0.585

## TTGGTAGCAATGCTTGTCCTCC
[8]
  sensor-assay potency score (higher = more potent): -0.441

## TTGCAACCTGTAACAATTCTGC
[9]
  sensor-assay potency score (higher = more potent): -0.407

## TTGTAATCAATGACCGTCCTGT
[10]
  sensor-assay potency score (higher = more potent): 0.492

## TTGCTTTCTAGGGTTCAGCTTT
[11]
  sensor-assay potency score (higher = more potent): -0.874

## TTATTGGAGACCCACTTGCAGC
[9]
  sensor-assay potency score (higher = more potent): -1.45

## TTTTCCATCTTAAAACATGTGT
[11]
  sensor-assay potency score (higher = more potent): -0.223

## TTCACCTCCAAAAATCTTCGGG
[10]
  sensor-assay potency score (higher = more potent): 0.109

## TTAAGAAACGTCGCTAACCTAT
[9]
  sensor-assay potency score (higher = more potent): -0.763

## TTAGGTTTTGCGATCTCCTTGA
[9]
  sensor-assay potency score (higher = more potent): 0.73

## TATTTGGAGAACACGTCACTGT
[10]
  sensor-assay potency score (higher = more potent): -0.00902

## TTGTACCAGAACACAGCTGTAC
[9]
  sensor-assay potency score (higher = more potent): -0.305

## TTTTGTGAGCACCTTAATGTGG
[12]
  sensor-assay potency score (higher = more potent): -0.636

## TTTGATAAAGTCCAGCAGGTTC
[10]
  sensor-assay potency score (higher = more potent): -0.96

## ATAGTTGTAGATGAGCAGGGGC
[12]
  sensor-assay potency score (higher = more potent): 0.421

## TTGGAGAACACGTCACTGTTGG
[10]
  sensor-assay potency score (higher = more potent): 0.0264

## TTGACAGGCTGCTTGTCCCAGT
[10]
  sensor-assay potency score (higher = more potent): -0.656

## TTGATCATGAAGATGACCGACG
[11]
  sensor-assay potency score (higher = more potent): -0.289

## TTTCTTAAAACCATCCAGCGTG
[10]
  sensor-assay potency score (higher = more potent): -0.457

## TTCCTGAAGAACTTGATGGTGG
[10]
  sensor-assay potency score (higher = more potent): 0.134

## TTGAGGACGTCGAAGCAGGTGA
[11]
  sensor-assay potency score (higher = more potent): -0.556

## TTGGCAGTCGAGTCCATCTTGG
[10]
  sensor-assay potency score (higher = more potent): -1.06

## TTTAGGTTTTGCGATCTCCTTG
[9]
  sensor-assay potency score (higher = more potent): -0.309

## TTAACGTTTTTTCTCTCTCTTC
[9]
  sensor-assay potency score (higher = more potent): -0.749

## TGGAACAGTCTAGAGAAGCAGG
[11]
  sensor-assay potency score (higher = more potent): -1.38

## TCAACCAGTGAACAGACTGAGT
[11]
  sensor-assay potency score (higher = more potent): -1.22

## TACTGTGAAGATGCTACTCTGA
[11]
  sensor-assay potency score (higher = more potent): -0.29

## TAATCTTGGAAAGCTTGGCTTC
[9]
  sensor-assay potency score (higher = more potent): -0.909

## TACACGTGGTAGTAGCTCTTGC
[11]
  sensor-assay potency score (higher = more potent): -0.559

## TAGAACTCCACAAAGACGTTTT
[10]
  sensor-assay potency score (higher = more potent): -0.145

## TTCTACATCACTCATGTAGTTA
[9]
  sensor-assay potency score (higher = more potent): -0.685

## TTGCAGTGACCACACCATGGGG
[10]
  sensor-assay potency score (higher = more potent): -1.18

## ATTTAAACAACAATCTTCCTTG
[13]
  sensor-assay potency score (higher = more potent): 0.529

## TTCATTACTAAACCATCTCTGT
[11]
  sensor-assay potency score (higher = more potent): -0.448

## TTCAGCTTTGGAACAGTCTAGA
[11]
  sensor-assay potency score (higher = more potent): -0.295

## TAGACAGCTAACTCTGCTGCAG
[9]
  sensor-assay potency score (higher = more potent): -0.415

## TTTCACTCAAAGCTCAACCAGT
[11]
  sensor-assay potency score (higher = more potent): 0.0389

## TTGCCTGGTACTTGGTTCCTGG
[9]
  sensor-assay potency score (higher = more potent): -0.843

## TTACAGTCCAAAACAAATCTGT
[13]
  sensor-assay potency score (higher = more potent): 0.236

## TTCTGCTGTATTTTCGTGGTTA
[13]
  sensor-assay potency score (higher = more potent): 0.637

## TATCTCGTCCTCATCAGTGGGG
[9]
  sensor-assay potency score (higher = more potent): 0.413

## TTTCTGATCATCGTCTTCCTCC
[10]
  sensor-assay potency score (higher = more potent): 0.0481

## TACTTGAGTATTCACATTCTCC
[14]
  sensor-assay potency score (higher = more potent): -0.755

## TTTGACACATTCCTAAGTCTAA
[15]
  sensor-assay potency score (higher = more potent): -0.793

## TTGGTCTGCCATCTTCTGGCCC
[16]
  sensor-assay potency score (higher = more potent): -0.715

## TTTTATACAGCTCCACCTCCTC
[17]
  sensor-assay potency score (higher = more potent): -1.13

## TTTCAGTTTACGAGCACGCAGC
[17]
  sensor-assay potency score (higher = more potent): -0.95

## TGCACATGAAGCACTCGGGATG
[16]
  sensor-assay potency score (higher = more potent): -1.65

## TGTCCTTGTCCGACTTCTCGGG
[17]
  sensor-assay potency score (higher = more potent): -0.294

Source: the OligoGym collection
